From PubChem BioAssay (NCI)
The panel holds about 83,000 compounds, 20% with a hit somewhere; the sample as a whole holds those more often.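 How to read the values: 0–100, growth inhibition (40 = 60% inhibited); 0, no net growth; -100 to 0, cell death (-40 = 40% of starting cells died; -100 = all dead).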 A number with no mark means an inactive call. Activity calls are given as the source filed them. Rule for the calls: active = growth percent below 10; inactive = the rest.

Assays:
Assay in all cases: NCI-60 one-dose screen, 48 h (100 = growth as untreated, 0 = no growth, -100 = all killed)
Settings in all cases: 10 µM unless noted
SNB-75 CNS = test system: SNB-75 CNS
SNB-19 CNS = test system: SNB-19 CNS
U251 CNS = test system: U251 CNS
PC-3 prostate = test system: PC-3 prostate
SK-MEL-5 melanoma = test system: SK-MEL-5 melanoma
UACC-62 melanoma = test system: UACC-62 melanoma
SK-MEL-28 melanoma = test system: SK-MEL-28 melanoma
SK-MEL-2 melanoma = test system: SK-MEL-2 melanoma
LOX IMVI melanoma = test system: LOX IMVI melanoma

COc1cccc(OC)c1-c1nnn(C)c1C(=S)N1CCN(c2ccc([N+](=O)[O-])cc2Cl)CC1
growth (SNB-75 CNS): 92.2% | growth (SNB-19 CNS): 92.7% | growth (U251 CNS): 97.9% | growth (PC-3 prostate): 54% | growth (SK-MEL-5 melanoma): 90.1% | growth (UACC-62 melanoma): 69.1% | growth (SK-MEL-28 melanoma): 98.3% | growth (SK-MEL-2 melanoma): 110%

Nc1c(C(=O)Nc2ccc(C(F)(F)F)cc2)sc2nc(-c3cnccn3)cc(-c3cccs3)c12
growth (SNB-75 CNS): 34.2% | growth (SNB-19 CNS): 52.2% | growth (U251 CNS): 79.5% | growth (PC-3 prostate): 42.2% | growth (SK-MEL-5 melanoma): 90.1% | growth (UACC-62 melanoma): 84.6% | growth (SK-MEL-28 melanoma): 89.8% | growth (SK-MEL-2 melanoma): 101%

OC1CCN(CCCOc2c3ccccc3nc3c2oc2ccccc23)CC1
growth (SNB-75 CNS): -1.06% (active) | growth (SNB-19 CNS): 0.345% (active) | growth (U251 CNS): 4.21% (active) | growth (PC-3 prostate): -1.48% (active) | growth (SK-MEL-5 melanoma): -69.1% (active) | growth (UACC-62 melanoma): -57.8% (active) | growth (LOX IMVI melanoma): -63.3% (active) | growth (SK-MEL-28 melanoma): -2.42% (active) | growth (SK-MEL-2 melanoma): -62.4% (active)

Cc1sc2nc(NCc3ccccc3Cl)[nH]c(=O)c2c1C
growth (SNB-75 CNS): 82.8% | growth (SNB-19 CNS): 102% | growth (U251 CNS): 72.9% | growth (PC-3 prostate): 73.9% | growth (SK-MEL-5 melanoma): 72.9% | growth (UACC-62 melanoma): 75.8% | growth (LOX IMVI melanoma): 68.8% | growth (SK-MEL-28 melanoma): 98.6% | growth (SK-MEL-2 melanoma): 106%

C#Cc1nc(C2=C(C)C(OC(=O)CCC(=O)O)CC2)cs1 (stereo unspecified)
growth (SNB-75 CNS): 98.3% | growth (SNB-19 CNS): 104% | growth (U251 CNS): 106% | growth (PC-3 prostate): 102% | growth (SK-MEL-5 melanoma): 101% | growth (UACC-62 melanoma): 95.3% | growth (SK-MEL-2 melanoma): 114%

COc1ccc(C(=O)/C=C/c2ccc(Oc3nc(NCCO)nc(N4CCOCC4)n3)c(OC)c2)cc1
growth (SNB-75 CNS): 89.6% | growth (SNB-19 CNS): 69.3% | growth (U251 CNS): 43.1% | growth (PC-3 prostate): 80% | growth (SK-MEL-5 melanoma): 95.2% | growth (UACC-62 melanoma): 70.3% | growth (SK-MEL-28 melanoma): 97.3%

OC1CCc2c(-c3ccc4ncnc(N5CCc6cc(F)c(Cl)cc65)c4c3)cncc21 (stereo unspecified)
growth (SNB-75 CNS): 31.7% | growth (SNB-19 CNS): 57.2% | growth (U251 CNS): 69.6% | growth (PC-3 prostate): 41.3% | growth (SK-MEL-5 melanoma): 54% | growth (UACC-62 melanoma): 43.5% | growth (LOX IMVI melanoma): 54% | growth (SK-MEL-28 melanoma): 73.6% | growth (SK-MEL-2 melanoma): 46.7%

COc1cc2nc(-c3ccc(C(F)(F)F)cc3)cc(OCCCNCC3CCCO3)c2cc1OC (stereo unspecified)
growth (SNB-75 CNS): 8.73% (active) | growth (SNB-19 CNS): 75.3% | growth (U251 CNS): 55.7% | growth (PC-3 prostate): 45.4% | growth (SK-MEL-5 melanoma): 4.75% (active) | growth (UACC-62 melanoma): -22.1% (active) | growth (LOX IMVI melanoma): -13.4% (active) | growth (SK-MEL-28 melanoma): -26.8% (active) | growth (SK-MEL-2 melanoma): 91.7%

N#Cc1c(-c2ccc(Cl)cc2)nc(SCc2ccc(F)cc2)nc1N1CCNCC1
growth (SNB-75 CNS): 65.3% | growth (SNB-19 CNS): 76.6% | growth (U251 CNS): -71.5% (active) | growth (PC-3 prostate): 53.8% | growth (SK-MEL-5 melanoma): 62.5% | growth (UACC-62 melanoma): 95% | growth (LOX IMVI melanoma): -59.2% (active) | growth (SK-MEL-28 melanoma): 99.3% | growth (SK-MEL-2 melanoma): 111%

C/C(=N/NC(N)=S)c1ccc(Nc2nc(SCC(C)C)nc(-c3ccc(F)cc3)c2C#N)cc1
growth (SNB-75 CNS): 80.6% | growth (SNB-19 CNS): 15.4% | growth (U251 CNS): -39.6% (active) | growth (PC-3 prostate): -14.5% (active) | growth (SK-MEL-5 melanoma): 37.3% | growth (UACC-62 melanoma): -18.4% (active) | growth (LOX IMVI melanoma): -20% (active) | growth (SK-MEL-28 melanoma): -9.66% (active) | growth (SK-MEL-2 melanoma): 11.1%

O=C(N/N=C/c1ccc[nH]1)c1[nH]c2ccc(Br)cc2c1-c1ccccc1
growth (SNB-75 CNS): 27.3% | growth (SNB-19 CNS): 30.6% | growth (U251 CNS): 21.8% | growth (PC-3 prostate): 15.2% | growth (SK-MEL-5 melanoma): -34.3% (active) | growth (UACC-62 melanoma): 13.4% | growth (SK-MEL-28 melanoma): 61.2%

CC(C)Sc1nc(Nc2ccc(S(N)(=O)=O)cc2)c(C#N)c(-c2ccc(F)cc2)n1
growth (PC-3 prostate): 40.9% | growth (SK-MEL-5 melanoma): 54.3% | growth (UACC-62 melanoma): 46.5% | growth (SK-MEL-2 melanoma): 92.5%

Nc1c(C(=O)c2ccc(Br)cc2)oc2nc(-c3cnccn3)cc(-c3cccs3)c12
growth (SNB-75 CNS): 98.3% | growth (SNB-19 CNS): 97.1% | growth (U251 CNS): 92.1% | growth (PC-3 prostate): 96.3% | growth (SK-MEL-5 melanoma): 98% | growth (UACC-62 melanoma): 93.7% | growth (SK-MEL-28 melanoma): 107% | growth (SK-MEL-2 melanoma): 113%

COC(=O)C(Cc1ccccc1)NS(=O)(=O)/N=C1\NC(=O)NC1=C(Cl)Cl (stereo unspecified)
growth (SNB-75 CNS): 106% | growth (SNB-19 CNS): 94.2% | growth (U251 CNS): 106% | growth (PC-3 prostate): 90% | growth (SK-MEL-5 melanoma): 98.1% | growth (UACC-62 melanoma): 78.8% | growth (SK-MEL-28 melanoma): 102% | growth (SK-MEL-2 melanoma): 60.3%
